Measurements from the supplement of paper PMC8728848.
Many of the other results were omitted from the sample, so the strongest signals are more common in it than they were.

Columns and labels:
Assay in all cases: glycan array binding signal (z-score within array); higher = stronger binding
Conditions in all cases: glycan notation: IUPAC condensed, linker removed
[1] = biological target: Fuc(a1-2)Gal(b1-3)GalNAc(a1-3)[Fuc(a1-2)]Gal(b1-4)Glc
Summary of the method: (§1)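 The binding signal is a Z-score computed within each array. Data were drawn from 3228 arrays in the Consortium for Functional Glycomics database, restricted to those with a known protein sequence. Scores were averaged over arrays of the same protein sequence at different concentrations or buffers, and over linkers, and negative values can be taken as non-binding.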

[2] = biological target: Fuc(a1-2)Gal(b1-3)GalNAc(a1-3)[Fuc(a1-2)]Gal(b1-4)GlcNAc
Summary of the method: as §1

[3] = biological target: Fuc(a1-2)Gal(b1-3)GlcNAc(b1-2)Man(a1-3)[Fuc(a1-2)Gal(b1-3)GlcNAc(b1-2)Man(a1-6)]Man(b1-4)GlcNAc(b1-4)GlcNAc
Summary of the method: as §1

[4] = biological target: Fuc(a1-2)Gal(b1-4)Glc6S
Summary of the method: as §1

[5] = biological target: Fuc(a1-2)Gal(b1-4)GlcNAc(b1-3)Gal(b1-4)GlcNAc(b1-3)Gal(b1-4)GlcNAc
Summary of the method: as §1

[6] = biological target: Fuc(a1-2)Gal(b1-4)[Fuc(a1-3)]GlcNAc
Summary of the method: as §1

[7] = biological target: Fuc(a1-2)[Gal(a1-3)]Gal(b1-4)GlcNAc
Summary of the method: as §1

[8] = biological target: Fuc(a1-2)[Gal(a1-3)]Gal(b1-4)[Fuc(a1-3)]GlcNAc
Summary of the method: as §1

[9] = biological target: Fuc(a1-2)[GalNAc(b1-3)]Gal
Summary of the method: as §1

[10] = biological target: Fuc(b1-3)GlcNAc
Summary of the method: as §1

[11] = biological target: Gal(a1-3)Gal(b1-4)[Fuc(a1-3)]GlcNAc
Summary of the method: as §1

[12] = biological target: Gal(a1-4)Gal(b1-3)GlcNAc(b1-2)Man(a1-3)[Gal(a1-4)Gal(b1-3)GlcNAc(b1-2)Man(a1-6)]Man(b1-4)GlcNAc(b1-4)GlcNAc
Summary of the method: as §1

[13] = biological target: Gal(a1-4)GlcNAc
Summary of the method: as §1

[14] = biological target: Gal(b1-3)GalNAc(b1-3)Gal(a1-4)Gal(b1-4)Glc
Summary of the method: as §1

[15] = biological target: Gal(b1-3)GlcNAc(b1-3)Gal(b1-4)Glc
Summary of the method: as §1

[16] = biological target: Gal(b1-3)GlcNAc(b1-3)Gal(b1-4)GlcNAc(b1-6)[Gal(b1-3)GlcNAc(b1-3)]Gal(b1-4)Glc
Summary of the method: as §1

[17] = biological target: Gal(b1-3)GlcNAc(b1-3)GalNAc
Summary of the method: as §1

[18] = biological target: Gal(b1-3)[Fuc(a1-4)]GlcNAc(b1-2)Man(a1-3)[Gal(b1-3)[Fuc(a1-4)]GlcNAc(b1-2)Man(a1-6)]Man(b1-4)GlcNAc(b1-4)GlcNAc
Summary of the method: as §1

[19] = biological target: Gal(b1-4)GlcNAc(b1-3)Gal(b1-4)[Fuc(a1-3)]GlcNAc(b1-3)Gal(b1-4)[Fuc(a1-3)]GlcNAc
Summary of the method: as §1

[20] = biological target: Gal(b1-4)GlcNAc(b1-3)[GlcNAc(b1-6)]Gal(b1-4)GlcNAc
Summary of the method: as §1

[21] = biological target: Gal3S(b1-3)[Fuc(a1-4)]GlcNAc
Summary of the method: as §1

[22] = biological target: Gal3S(b1-4)Glc
Summary of the method: as §1

[23] = biological target: Gal3S(b1-4)[Fuc(a1-3)]Glc
Summary of the method: as §1

[24] = biological target: GlcA(b1-3)Gal
Summary of the method: as §1

[25] = biological target: GlcNAc(a1-4)Gal(b1-4)GlcNAc(b1-3)Gal(b1-4)GlcNAc
Summary of the method: as §1

[26] = biological target: GlcNAc(a1-4)Gal(b1-4)GlcNAc(b1-3)Gal(b1-4)[Fuc(a1-3)]GlcNAc(b1-3)Gal(b1-4)[Fuc(a1-3)]GlcNAc
Summary of the method: as §1

[27] = biological target: GlcNAc(b1-3)Gal(b1-4)Glc
Summary of the method: as §1

[28] = biological target: GlcNAc(b1-3)Gal(b1-4)GlcNAc
Summary of the method: as §1

[29] = biological target: GlcNAc(b1-3)Gal(b1-4)GlcNAc(b1-3)Gal(b1-4)GlcNAc
Summary of the method: as §1

[30] = biological target: GlcNAc(b1-4)GlcNAc(b1-4)GlcNAc
Summary of the method: as §1

[31] = biological target: GlcNAc(b1-4)GlcNAc(b1-4)GlcNAc(b1-4)GlcNAc(b1-4)GlcNAc
Summary of the method: as §1

[32] = biological target: GlcNAc(b1-4)GlcNAc(b1-4)GlcNAc(b1-4)GlcNAc(b1-4)GlcNAc(b1-4)GlcNAc
Summary of the method: as §1

[33] = biological target: GlcNAc(b1-4)[GlcNAc(b1-6)]GalNAc
Summary of the method: as §1

[34] = biological target: Man(a1-3)[Man(a1-6)]Man(b1-4)GlcNAc(b1-4)GlcNAc
Summary of the method: as §1

[35] = biological target: Neu5Ac(a2-3)Gal(b1-3)GalNAc
Summary of the method: as §1

[36] = biological target: Neu5Ac(a2-3)Gal(b1-4)[Fuc(a1-3)]GlcNAc
Summary of the method: as §1

[37] = biological target: Neu5Ac(a2-3)Gal(b1-4)[Fuc(a1-3)]GlcNAc(b1-3)GalNAc
Summary of the method: as §1

[38] = biological target: Neu5Ac(a2-3)Gal6S(b1-4)[Fuc(a1-3)]GlcNAc
Summary of the method: as §1

[39] = biological target: Neu5Ac(a2-3)GalNAc(b1-4)GlcNAc
Summary of the method: as §1

[40] = biological target: Neu5Ac(a2-6)Gal(b1-4)Glc
Summary of the method: as §1

[41] = biological target: Neu5Ac(a2-6)GalNAc(b1-4)GlcNAc
Summary of the method: as §1

B1: Ecp6 (Cladosporium fulvum), B3VBK9 (protein)
chain: MQSMILFAAALMGAAVNGFVLPRTDDPDCETKATDCGSTSNIKYTVVKGDTLTSIAKKFKSGICNIVSVNKLANPNLIELGATLIIPENCSNPDNKSCVSTPAEPTETCVPGLPGSYTIVSGDTLTNISQDFNITLDSLIAANTQIENPDAIDVGQIITVPVCPSSQCEAVGTYNIVAGDLFVDLAATYHTTIGQIKALNNNVNPSKLKVGQQIILPQDCKNVTTAVA
glycan array binding signal (z-score) [1]: -0.099
glycan array binding signal (z-score) [2]: -0.099
glycan array binding signal (z-score) [3]: -0.096
glycan array binding signal (z-score) [4]: -0.062
glycan array binding signal (z-score) [5]: -0.082
glycan array binding signal (z-score) [6]: -0.078
glycan array binding signal (z-score) [7]: -0.078
glycan array binding signal (z-score) [8]: -0.021
glycan array binding signal (z-score) [9]: -0.077
glycan array binding signal (z-score) [10]: -0.083
glycan array binding signal (z-score) [11]: -0.102
glycan array binding signal (z-score) [12]: -0.099
glycan array binding signal (z-score) [13]: -0.102
glycan array binding signal (z-score) [14]: -0.064
glycan array binding signal (z-score) [15]: -0.076
glycan array binding signal (z-score) [16]: -0.107
glycan array binding signal (z-score) [17]: -0.089
glycan array binding signal (z-score) [18]: -0.039
glycan array binding signal (z-score) [19]: -0.036
glycan array binding signal (z-score) [20]: -0.096
glycan array binding signal (z-score) [21]: -0.074
glycan array binding signal (z-score) [22]: -0.098
glycan array binding signal (z-score) [23]: -0.084
glycan array binding signal (z-score) [24]: -0.089
glycan array binding signal (z-score) [25]: -0.091
glycan array binding signal (z-score) [26]: -0.002
glycan array binding signal (z-score) [27]: -0.094
glycan array binding signal (z-score) [28]: -0.1
glycan array binding signal (z-score) [29]: -0.075
glycan array binding signal (z-score) [30]: 10.3
glycan array binding signal (z-score) [31]: 13
glycan array binding signal (z-score) [32]: 10.7
glycan array binding signal (z-score) [33]: -0.103
glycan array binding signal (z-score) [34]: -0.085
glycan array binding signal (z-score) [35]: -0.099
glycan array binding signal (z-score) [36]: -0.099
glycan array binding signal (z-score) [37]: -0.004
glycan array binding signal (z-score) [38]: -0.073
glycan array binding signal (z-score) [39]: -0.052
glycan array binding signal (z-score) [40]: -0.096
glycan array binding signal (z-score) [41]: -0.063
